RAD54 inh: inhibitors of human RAD54 branch migration; Q92698; RAD54 Holliday junction branch migration, FAM/BHQ fluorescence; inhibition, % at 10.4 µM; 360,000 compounds, 0.14% hits; AID 602329;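 active = mean normalized replicate activity at least 40 and at least half of replicates scoring 40 or more; inconclusive = only one of the two criteria met; inactive = mean below 40 and under half of replicates reaching 40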;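 note: 0% = median of neutral control wells and 100% = median of positive control wells; inhibitors cause a drop in the FAM fluorescence signal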
GSIS activator: primary screen for activators of insulin secretion dependent on glucose, INS-1E cells, GLuc reporter luminescence; INS-1E GLuc reporter insulin secretion, 2-3 h; activation, % at 16.6 µM; 370,000 compounds, 0.61% hits;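 active = lowest replicate activation of at least 40%, so every replicate reaches that level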;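 note: 0% = median of neutral control wells and 100% = median of IBMX positive control wells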
MLL AF4-AF9 inh: blocks AF4 peptide binding to human AF9 | P42568 | AlphaScreen, biotin-AF4 peptide binding to FLAG-AF9 | inhibition, % at 10 µM | 350,000 compounds, 0.47% hits;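 active = every replicate reaching a set inhibition limit, whatever the replicate mean, cut at about 25% in these data; inconclusive = mean inhibition reaches that limit but some replicates miss it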;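 note: 0% = plate neutral control median and 100% = total signal loss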
Target sequence (P42568 whole entry, looked up): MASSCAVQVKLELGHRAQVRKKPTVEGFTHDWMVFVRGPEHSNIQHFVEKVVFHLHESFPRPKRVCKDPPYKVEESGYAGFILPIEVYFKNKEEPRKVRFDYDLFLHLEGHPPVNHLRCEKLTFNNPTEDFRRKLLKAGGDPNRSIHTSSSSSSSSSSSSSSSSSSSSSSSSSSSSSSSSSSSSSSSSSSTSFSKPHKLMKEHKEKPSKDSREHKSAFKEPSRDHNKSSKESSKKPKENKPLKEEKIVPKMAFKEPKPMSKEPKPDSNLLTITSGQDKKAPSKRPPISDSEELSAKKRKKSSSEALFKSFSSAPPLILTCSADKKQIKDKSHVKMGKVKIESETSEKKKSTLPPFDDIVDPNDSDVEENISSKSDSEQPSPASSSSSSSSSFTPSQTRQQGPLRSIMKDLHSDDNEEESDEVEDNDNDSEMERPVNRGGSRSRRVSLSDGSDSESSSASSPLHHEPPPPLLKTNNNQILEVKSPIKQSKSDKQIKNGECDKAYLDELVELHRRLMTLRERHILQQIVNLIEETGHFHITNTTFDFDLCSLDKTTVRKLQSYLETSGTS
RAD52 anneal inh: RAD52 (human) annealing inhibition; 360,000 compounds, 0.46% hits; recombinant RAD52 DNA annealing, FRET fluorescence; inhibition, % at 18.7 µM; AID 651710; P43351;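 active = every replicate showing at least 50% inhibition; inconclusive = mean inhibition at least 50% but not in every replicate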
dFosB act: mouse delta FosB homodimer activation. purified delta FosB, TAMRA-CDK5 oligo fluorescence polarization; percent of positive-control signal above neutral wells. activation, % at 25 µM. 340,000 compounds, 0.99% hits. AID 493131;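 active = mean activation above about 17%, with every replicate also reaching it, limit read from the data, passing the limit was not always enough; inconclusive = only one of the two conditions met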
DENV2 CPE: inhibitors of DENV2 cytopathic effect; 350,000 compounds, 1.7% hits; DENV2-infected cells, cytopathic effect rescue, plate reader; AID 651640; CPE inhibition, % at 9.99 µM; in the data active = CPE inhibition above about 20%, passing the limit was not always enough; inconclusive = no clear call, values can overlap the other calls; tested in BHK-21 cells;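 note: 0% = median of neutral control wells and 100% = median of positive control wells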
RAD52 DNA ctr: DNA binding artifact in RAD52 counter-screen; shares compounds with RAD52 anneal inh; Salmon sperm DNA/acridine orange FP displacement; AC50, µM; 1,000 compounds, 8% hits; AID 652128;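 active = fitted half-maximal concentration for signal loss at or below twice the highest dose tested, in every separate run, actives reach about 64 µM in these data; inconclusive = runs disagree, or flat partial signal loss, or poor fit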
* hit, by the source's call; i = inactive; ? = inconclusive; nt = not tested or not shown; ! = not active in a repeat. Shown are actives, neighbours in structure and some others; about 3.1% of the full set was active somewhere.

SMILES | RAD54 inh | GSIS activator | MLL AF4-AF9 inh | RAD52 anneal inh | dFosB act | DENV2 CPE | RAD52 DNA ctr
O=C(C[C@H]1CC[C@@H]2[C@H](COC[C@H](O)CN2C(=O)c2ccccc2)O1)N1CCOCC1 | 4.9 | 4.7 | -2.6 | -2.6 | nt | 3.4 | nt
CCCN1CCC(N(CCc2ccccc2)Cc2ccccc2)CC1 | -8.7 | 1.2 | 5.9 | -2.0 | -7.4 | 7.3 | nt
COc1cc2c(cc1OC)C(c1ccccc1N)=NCC2 | 25.9 | 2.9 | nt | 61.3* | -6.3 | 1.6 | i
CCOC(=O)c1c(NC(C)=O)sc2c(OCCN(CC)CC)c(Br)ccc12 | nt | 4.5 | 13.1 | 61.0* | -28.9 | 0.9 | i
CCC(=O)N1[C@H](CO)[C@@H](c2ccc(-c3ccccc3OC)cc2)C12CN(C(C)=O)C2 | nt | -6.0 | -0.9 | -25.3 | nt | 15.0 | nt
C[C@@H]1CCCCO[C@@H](CN(C)S(C)(=O)=O)[C@H](C)CN([C@H](C)CO)C(=O)c2cc(NS(C)(=O)=O)ccc2O1 | -1.0 | 6.3 | nt | nt | nt | 5.6 | nt
Cc1cc(C(C)(C)CC(C)(C)C)ccc1OCCOCC[N+](C)(C)Cc1ccccc1 | 33.0 | 333.2* | 22.3 | 90.7* | -9.4 | 10.0 | ?
CN(C)CCNC(=O)c1cccc(-c2cnc3c(NC=O)cc(-c4cc(F)c(F)c(F)c4)cn23)c1 | 33.8 | 11.7 | 7.3 | 66.6* | nt | -4.2 | i
CCN(CC)CCNC(=O)C(=O)Nc1cc2c3c(c1)CC(=O)N3CCC2 | -4.8 | 22.6 | -5.5 | 55.0* | -6.1 | -3.9 | i
N#Cc1ccc(NC(=O)c2cc(S(=O)(=O)N3CCOCC3)ccc2N2CCCC2)cc1 | 3.3 | 34.3 | -0.4 | -5.5 | -6.9 | -9.6 | nt
Cc1cccn2c(=O)c3cc(C(=O)NC(C)c4ccccc4)c(=N)n(CCCn4ccnc4)c3nc12 (stereo not drawn) | nt | 3.9 | -29.9 | 68.4* | ? | 1.8 | i
COc1ccccc1CNc1nc(NCc2ccc(NC(C)=O)cc2)c2sccc2n1 | 3.7 | -8.8 | -5.9 | 50.8* | nt | 16.1 | i
Cc1ccc2c(c1)c1c3n2CCN(CC(O)CNC(C)C)C3CCC1 (stereo not drawn) | ? | 5.5 | 20.0 | 82.4* | 7.6 | 3.2 | i
CCCOc1cccc(C(=O)NC(=S)Nc2ccc(N3CCN(C)CC3)cc2)c1 | nt | -2.1 | 11.9 | 66.1* | -0.7 | -6.1 | i
c1ccc(Nc2ccc(NCCc3c[nH]c4ccccc34)cc2)cc1 | nt | nt | nt | 78.0* | nt | -6.5 | i
COc1ccc(C2=CC(=O)CC(C)(C)C2)cc1OC | 1.1 | 33.2 | -6.0 | -91.0 | 3.4 | nt | nt
C[C@H](CO)N1C[C@H](C)[C@@H](CN(C)C(=O)CN2CCOCC2)Oc2ncc(C3=CCCC3)cc2C1=O | -3.2 | 10.8 | -5.1 | -1.9 | nt | -4.0 | nt
OC(CN1CCNCC1)Cn1c2ccccc2c2ccccc21 (stereo not drawn) | 18.9 | -11.9 | 4.9 | 79.0* | 1.6 | -7.6 | i
COc1ccc(NC(=O)N2CCCCN3[C@H](C2)[C@@H](c2ccc(-c4ccccc4F)cc2)[C@@H]3CO)cc1 | 8.0 | -16.5 | -9.4 | 35.6 | nt | -25.2 | nt
CCCNC(=O)N1CC2(CCN(C(=O)C3CCCC3)CC2)c2c([nH]c3cc(OC)ccc23)[C@@H]1CO | nt | nt | -3.0 | -0.4 | nt | 11.5 | nt
O=C(C1CCOCC1)N1CC(=O)N2[C@H](CO)[C@@H](c3ccc(-c4ccccc4F)cc3)[C@@H]2C1 | nt | -0.6 | -1.9 | -17.9 | nt | -4.1 | nt
CC(C)(C)C(=O)c1c(N)[nH]c(C(=O)c2ccccc2)c1-c1ccc(Br)cc1 | nt | -36.7 | 0.2 | -27.4 | nt | -2.0 | nt
Cc1ccc(NCCN(C)C)c2c(=O)c3cc(O)ccc3sc12 | nt | 109.4 | 39.2* | 84.2* | 42.6* | -1.1 | 11.9µM*
Cc1nc(N2CCOCC2)nc(N2CCCCC2)c1[N+](=O)[O-] | nt | 7.1 | nt | nt | 0.0 | nt | nt
Cc1cc(N2CCN(C)CC2)nc2ccc(NC(=S)N3CCCCC3)cc12 | 43.0 | 6.3 | 20.8 | 71.2* | -3.9 | 3.6 | i
SMILES | RAD54 inh | GSIS activator | MLL AF4-AF9 inh | RAD52 anneal inh | dFosB act | DENV2 CPE | RAD52 DNA ctr
CC(C)CCNCC(O)CON=C1c2ccccc2-c2ccccc21 (stereo not drawn) | nt | 9.2 | 27.2* | 66.0* | -17.2 | nt | i
CNC[C@H]1OCCCC[C@@H](C)Oc2ccc(NS(=O)(=O)c3ccc(OC)cc3)cc2C(=O)N([C@H](C)CO)C[C@H]1C | 0.5 | 0.4 | 4.1 | 1.0 | nt | -9.7 | nt
O=C(C[C@H]1C[C@H]2c3cc(NS(=O)(=O)c4ccc(F)cc4)ccc3O[C@H]2[C@@H](CO)O1)NCc1cc(F)ccc1F | 3.5 | -11.4 | -1.3 | -7.8 | nt | -4.3 | nt
COc1ccc(-c2nc(-c3ccncc3)no2)c(OC)c1 | -8.6 | -1.5 | -0.1 | -6.3 | 0.7 | 7.6 | nt
COc1cc2nc(N(CCCN(C)C)C(=O)c3ccc(C(=O)c4ccccc4)cc3)sc2cc1OC | 30.1 | -31.7 | 28.4* | 71.6* | 4.4 | 1.0 | i
CCCNC(=O)C[C@H]1CC[C@@H]2[C@H](COc3ccc(NC(=O)C4CCOCC4)cc3C(=O)N2C)O1 | 4.4 | 10.7 | -1.7 | -0.7 | nt | 0.7 | nt
CC(=O)Nc1ccc(CNc2nc(NC(C)C)nc3cc(-c4ccccc4)sc23)cc1 | -6.8 | 5.4 | 0.6 | 96.6* | nt | 10.3 | i
Cc1cc(-n2c(C)c3c(C)nnc(C)c3c2C)ccc1N | nt | nt | 7.0 | 65.9* | -5.7 | 9.6 | i
CC(C)NC(=O)N1C[C@@H]2C(c3ccccc3)[C@H](C1)N2CC(F)(F)F (stereo partly drawn) | nt | 2.9 | nt | nt | nt | nt | nt
CCC[C@@H](CN1CCC[C@H]1CN1C(N)=NC[C@H]1CC(C)C)N1C[C@@H](Cc2ccccc2)N(CCCC2CCCC2)C1=N | 13.9 | -15.5 | 16.3 | 58.5* | -7.4 | -5.5 | i
NCCNCCNCCN | 21.2 | -3.7 | 16.9 | 94.3* | 1.3 | -10.6 | i
O=C(Cc1ccccn1)N1CC(=O)N2[C@H](CO)[C@H](c3ccc(-c4ccccc4)cc3)[C@@H]2C1 | nt | -5.7 | -0.3 | -8.8 | nt | -8.8 | nt
CN(C)CCCN(C(=O)c1ccc2c(c1)OCCO2)c1nc2cc3c(cc2s1)OCO3 | 19.8 | -1.6 | 4.9 | 21.8 | 6.5 | 1.0 | nt
COc1ccc(Cn2c(=O)[nH]c3cc(C(=O)N4CCN(c5ccccc5OC)CC4)ccc3c2=O)cc1 | 0.5 | nt | nt | nt | -3.9 | nt | nt
CCNC(=O)C[C@@H]1CC[C@H]2[C@@H](COc3ccc(NC(C)=O)cc3C(=O)N2C)O1 | 2.3 | 10.0 | -1.3 | -11.2 | nt | -3.4 | nt
C[C@@H]1CN([C@H](C)CO)C(=O)c2cc(NC(=O)CCN3CCOCC3)ccc2O[C@@H]1CN(C)S(=O)(=O)c1ccc(F)cc1 | 3.1 | 37.1 | -3.8 | 4.5 | nt | 0.6 | nt
CC1(C)C[C@@H]2C[C@@](C)(CN2C(=O)c2ccccc2)C1 | -5.8 | nt | -0.2 | 6.2 | -2.0 | 5.1 | nt
CN1CCN(CCCN2c3ccccc3Sc3ccc(C(F)(F)F)cc32)CC1 | 20.7 | 19.6 | 27.2*! | 50.5*! | 7.1 | -2.3 | i
Cc1cccn2c(=O)c3cc(C(N)=S)c(=N)n(CCCN4CCOCC4)c3nc12 | nt | 67.1 | 0.9 | 86.2* | 2.6 | 6.9 | i

Screening data (PubChem BioAssay)
